Laboratory results: the supplement of paper PMC8728848
Shown is part of a subset that was picked to be rich in the strongest signals.

Columns and labels:
Assay in all cases: glycan array binding signal (z-score within array); higher = stronger binding
Conditions in all cases: glycan notation: IUPAC condensed, linker removed
[1] = molecular target: Fuc(a1-2)Gal(b1-3)GalNAc(b1-4)[Neu5Ac(a2-3)]Gal(b1-4)Glc
Outline: (§1)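 The Consortium for Functional Glycomics database supplied 3228 glycan arrays, of which those lacking an available protein sequence were dropped. The binding signal, a within-array Z-score, was averaged across arrays of the same protein sequence and across linkers. Negative scores can be read as non-binding.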

[2] = molecular target: Fuc(a1-2)Gal(b1-4)GlcNAc(b1-3)Gal(b1-4)GlcNAc(b1-2)Man(a1-3)[Fuc(a1-2)Gal(b1-4)GlcNAc(b1-3)Gal(b1-4)GlcNAc(b1-2)Man(a1-6)]Man(b1-4)GlcNAc(b1-4)GlcNAc
Outline: as §1

[3] = molecular target: Fuc(a1-2)Gal(b1-4)[Fuc(a1-3)]GlcNAc(b1-3)Gal(b1-4)[Fuc(a1-3)]GlcNAc(b1-3)Gal(b1-4)[Fuc(a1-3)]GlcNAc
Outline: as §1

[4] = molecular target: Fuc(a1-2)[Gal(a1-3)]Gal(b1-4)GlcNAc(b1-3)GalNAc
Outline: as §1

[5] = molecular target: Fuc(a1-2)[Gal(a1-3)]Gal(b1-4)GlcNAc(b1-3)[Fuc(a1-2)[Gal(a1-3)]Gal(b1-4)GlcNAc(b1-6)]GalNAc
Outline: as §1

[6] = molecular target: Fuc(a1-2)[GalNAc(a1-3)]Gal(b1-4)GlcNAc(b1-2)Man
Outline: as §1

[7] = molecular target: Fuc(a1-2)[GalNAc(a1-3)]Gal(b1-4)GlcNAc(b1-6)GalNAc
Outline: as §1

[8] = molecular target: Fuc(a1-3)[Gal3S(b1-4)]GlcNAc6S
Outline: as §1

Fuc(b1-3)GlcNAc = molecular target: Fuc(b1-3)GlcNAc
Outline: as §1

Gal(a1-3)Gal(b1-4)GlcNAc = molecular target: Gal(a1-3)Gal(b1-4)GlcNAc
Outline: as §1

[9] = molecular target: Gal(a1-4)Gal(b1-4)GlcNAc(b1-3)Gal(b1-4)Glc
Outline: as §1

[10] = molecular target: Gal(b1-3)GalNAc(a1-3)[Fuc(a1-2)]Gal(b1-4)Glc
Outline: as §1

[11] = molecular target: Gal(b1-3)GalNAc(a1-3)[Fuc(a1-2)]Gal(b1-4)GlcNAc
Outline: as §1

[12] = molecular target: Gal(b1-3)GlcNAc(a1-3)Gal(b1-4)GlcNAc
Outline: as §1

[13] = molecular target: Gal(b1-3)GlcNAc(b1-2)[Gal(b1-3)GlcNAc(b1-6)]Man(a1-6)[Gal(b1-3)GlcNAc(b1-2)Man(a1-3)]Man(b1-4)GlcNAc(b1-4)GlcNAc
Outline: as §1

[14] = molecular target: Gal(b1-3)[Fuc(a1-4)]GlcNAc(b1-2)Man
Outline: as §1

[15] = molecular target: Gal(b1-3)[Fuc(a1-4)]GlcNAc(b1-3)Gal(b1-3)[Fuc(a1-4)]GlcNAc
Outline: as §1

Gal(b1-4)Gal = molecular target: Gal(b1-4)Gal
Outline: as §1

[16] = molecular target: Gal(b1-4)GalNAc(a1-3)[Fuc(a1-2)]Gal(b1-4)GlcNAc
Outline: as §1

[17] = molecular target: Gal(b1-4)GlcNAc(b1-2)Man(a1-3)[Gal(b1-4)GlcNAc(b1-2)Man(a1-6)][GlcNAc(b1-4)]Man(b1-4)GlcNAc(b1-4)[Fuc(a1-6)]GlcNAc
Outline: as §1

[18] = molecular target: Gal(b1-4)GlcNAc(b1-2)Man(a1-3)[GlcNAc(b1-4)][Gal(b1-4)GlcNAc(b1-2)Man(a1-6)]Man(b1-4)GlcNAc(b1-4)GlcNAc
Outline: as §1

[19] = molecular target: Gal(b1-4)GlcNAc(b1-2)Man(a1-6)[GlcNAc(b1-2)Man(a1-3)]Man(b1-4)GlcNAc(b1-4)GlcNAc
Outline: as §1

[20] = molecular target: Gal(b1-4)GlcNAc(b1-2)[Gal(b1-4)GlcNAc(b1-6)]Man(a1-6)[GlcNAc(b1-4)][Gal(b1-4)GlcNAc(b1-2)[Gal(b1-4)GlcNAc(b1-4)]Man(a1-3)]Man(b1-4)GlcNAc(b1-4)[Fuc(a1-6)]GlcNAc
Outline: as §1

[21] = molecular target: Gal(b1-4)GlcNAc(b1-3)Gal(b1-4)GlcNAc(b1-2)[Gal(b1-4)GlcNAc(b1-3)Gal(b1-4)GlcNAc(b1-6)]Man(a1-6)[Gal(b1-4)GlcNAc(b1-3)Gal(b1-4)GlcNAc(b1-2)Man(a1-3)]Man(b1-4)GlcNAc(b1-4)[Fuc(a1-6)]GlcNAc
Outline: as §1

[22] = molecular target: Gal(b1-4)GlcNAc(b1-3)GalNAc
Outline: as §1

Gal3S(b1-3)GalNAc = molecular target: Gal3S(b1-3)GalNAc
Outline: as §1

Gal4S(b1-4)GlcNAc = molecular target: Gal4S(b1-4)GlcNAc
Outline: as §1

Gal6P(b1-4)GlcNAc = molecular target: Gal6P(b1-4)GlcNAc
Outline: as §1

GalNAc(b1-4)GlcNAc6S = molecular target: GalNAc(b1-4)GlcNAc6S
Outline: as §1

B1: SSR2 (Sclerotium rolfsii) (protein)
chain: MVYKITVRVYQTNPDAFFHPVEKTVWKYANGGTWSITDDQHVLTMGGSGTSGTLRFHADNGESFTATFGVHNYKRWCDIVTNLAADETGMVINQQYYSQKNREEARERQLSNYQVKNAKGRNFQIVYTEAEGNDLHANLIIG
glycan array binding signal (z-score) [1]: -0.282
glycan array binding signal (z-score) [2]: -0.273
glycan array binding signal (z-score) [3]: -0.294
glycan array binding signal (z-score) [4]: -0.285
glycan array binding signal (z-score) [5]: -0.277
glycan array binding signal (z-score) [6]: -0.275
glycan array binding signal (z-score) [7]: -0.297
glycan array binding signal (z-score) [8]: -0.279
glycan array binding signal (z-score) (Fuc(b1-3)GlcNAc): -0.269
glycan array binding signal (z-score) (Gal(a1-3)Gal(b1-4)GlcNAc): -0.292
glycan array binding signal (z-score) [9]: -0.285
glycan array binding signal (z-score) [10]: 3.93
glycan array binding signal (z-score) [11]: 2.96
glycan array binding signal (z-score) [12]: -0.278
glycan array binding signal (z-score) [13]: -0.286
glycan array binding signal (z-score) [14]: -0.286
glycan array binding signal (z-score) [15]: -0.272
glycan array binding signal (z-score) (Gal(b1-4)Gal): -0.288
glycan array binding signal (z-score) [16]: -0.279
glycan array binding signal (z-score) [17]: -0.287
glycan array binding signal (z-score) [18]: -0.259
glycan array binding signal (z-score) [19]: 3.34
glycan array binding signal (z-score) [20]: -0.266
glycan array binding signal (z-score) [21]: -0.229
glycan array binding signal (z-score) [22]: -0.281
glycan array binding signal (z-score) (Gal3S(b1-3)GalNAc): 4.27
glycan array binding signal (z-score) (Gal4S(b1-4)GlcNAc): -0.297
glycan array binding signal (z-score) (Gal6P(b1-4)GlcNAc): -0.287
glycan array binding signal (z-score) (GalNAc(b1-4)GlcNAc6S): -0.294
